Measured values as given in PubChem BioAssay AID1159580 (chemical genetic matrix, 2015).
Out of some 5,500 compounds screened, about 2,000 (36%) were called active. Another 18% or so got no clear call; they are omitted. Rule as the data show it: active = normalized growth mostly below about 0.91 (no sharp cut-off); inconclusive = no clear call, values can overlap the other calls; inactive = mostly above about 0.92. This is one part of the list.

Assay: chemical genetic growth profiling, strain panel (AID 1159580);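 also: tested at 20 µM; growth read once vehicle control cultures reached saturation at 30 °C; 1 = growth at the plate median or of vehicle wells; lower values mean less growth of the strain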
Conditions: growth OD

Measured: normalized growth

O=c1[nH]c(=O)n(C2C[C@H](O)[C@@H](CO)O2)cc1C(F)(F)F (stereo partly specified)
inactive: S. cerevisiae deletion strains, locus YKL009W, strain mrt4, stronger effect = lower value 0.981 | S. cerevisiae deletion strains, locus YKL068W, stronger effect = lower value 0.978 | S. cerevisiae deletion strains, locus YKL085W, strain MDH1 (second series), stronger effect = lower value 0.974 | S. cerevisiae deletion strains, locus YKL085W, strain MDH1, stronger effect = lower value 0.974 | S. cerevisiae deletion strains, locus YKL160W, strain elf1, stronger effect = lower value 0.954 | S. cerevisiae deletion strains, locus YKL190W, strain CNB1, stronger effect = lower value 0.996 | S. cerevisiae deletion strains, locus YKR001C, strain vps1, stronger effect = lower value 0.982 | S. cerevisiae deletion strains, locus YKR026C, strain gcn3, stronger effect = lower value 0.973 | S. cerevisiae deletion strains, locus YKR091W, strain srl3, stronger effect = lower value 0.96 | S. cerevisiae deletion strains, locus YLL001W, strain dnm1, stronger effect = lower value 0.994 | S. cerevisiae deletion strains, locus YLL026W, stronger effect = lower value 0.962 | S. cerevisiae deletion strains, locus YLL041C, strain sdh2, stronger effect = lower value 0.954 | S. cerevisiae deletion strains, locus YLR027C, strain aat2, stronger effect = lower value 0.965 | S. cerevisiae deletion strains, locus YLR039C, strain RIC1, stronger effect = lower value 0.934 | S. cerevisiae deletion strains, locus YLR058C, strain SHM2, stronger effect = lower value 0.968 | S. cerevisiae deletion strains, locus YLR102C, strain apc9, stronger effect = lower value 0.98 | S. cerevisiae deletion strains, locus YLR113W, strain HOG1, stronger effect = lower value 0.996 | S. cerevisiae deletion strains, locus YLR221C, strain rsa3, stronger effect = lower value 0.988 | S. cerevisiae deletion strains, locus YLR258W, strain gsy2, stronger effect = lower value 0.965 | S. cerevisiae deletion strains, locus YLR262C, strain YPT6 (second series), stronger effect = lower value 0.936 | S. cerevisiae deletion strains, locus YLR262C, strain YPT6, stronger effect = lower value 0.955 | S. cerevisiae deletion strains, locus YLR268W, strain sec22, stronger effect = lower value 0.962 | S. cerevisiae deletion strains, locus YLR320W, strain mms22, stronger effect = lower value 1 | S. cerevisiae deletion strains, locus YLR330W, strain CHS5, stronger effect = lower value 0.988 | S. cerevisiae deletion strains, locus YLR342W, strain FKS1 (second series), stronger effect = lower value 1 | S. cerevisiae deletion strains, locus YLR342W, strain FKS1, stronger effect = lower value 0.966 | S. cerevisiae deletion strains, locus YLR357W, strain rsc2, stronger effect = lower value 0.981 | S. cerevisiae deletion strains, locus YLR370C, strain arc18, stronger effect = lower value 0.947 | S. cerevisiae deletion strains, locus YLR371W, strain rom2, stronger effect = lower value 0.97 | S. cerevisiae deletion strains, locus YLR384C, strain iki3, stronger effect = lower value 0.952 | S. cerevisiae deletion strains, locus YLR418C, strain cdc73, stronger effect = lower value 0.975 | S. cerevisiae deletion strains, locus YML016C, strain PPZ1, stronger effect = lower value 0.993 | S. cerevisiae deletion strains, locus YML032C, strain rad52, stronger effect = lower value 0.979 | S. cerevisiae deletion strains, locus YML120C, strain ndi1, stronger effect = lower value 0.992 | S. cerevisiae deletion strains, locus YML124C, strain tub3, stronger effect = lower value 0.972 | S. cerevisiae deletion strains, locus YMR058W, strain fet3, stronger effect = lower value 0.952 | S. cerevisiae deletion strains, locus YMR078C, strain ctf18, stronger effect = lower value 0.972 | S. cerevisiae deletion strains, locus YMR125W, strain sto1, stronger effect = lower value 0.95 | S. cerevisiae deletion strains, locus YMR129W, stronger effect = lower value 0.967 | S. cerevisiae deletion strains, locus YMR205C, strain PFK2, stronger effect = lower value 0.983 | S. cerevisiae deletion strains, locus YMR223W, strain ubp8, stronger effect = lower value 0.988 | S. cerevisiae deletion strains, locus YMR231W, strain pep5, stronger effect = lower value 0.981 | S. cerevisiae deletion strains, locus YMR263W, strain SAP30, stronger effect = lower value 1 | S. cerevisiae deletion strains, locus YMR307W, strain GAS1, stronger effect = lower value 0.978 | S. cerevisiae deletion strains, locus YNL067W, strain RPL9B, stronger effect = lower value 0.992 | S. cerevisiae deletion strains, locus YNL071W, strain lat1, stronger effect = lower value 1 | S. cerevisiae deletion strains, locus YNL128W, strain TEP1, stronger effect = lower value 0.976 | S. cerevisiae deletion strains, locus YNL153C, strain GIM3, stronger effect = lower value 0.992 | S. cerevisiae deletion strains, locus YNL183C, strain NPR1, stronger effect = lower value 0.966 | S. cerevisiae deletion strains, locus YNL209W, strain ssb2, stronger effect = lower value 0.961 | S. cerevisiae deletion strains, locus YNL233W, strain BNI4, stronger effect = lower value 0.978 | S. cerevisiae deletion strains, locus YNL248C, strain rpa49, stronger effect = lower value 0.926 | S. cerevisiae deletion strains, locus YNL250W, strain rad50, stronger effect = lower value 0.951 | S. cerevisiae deletion strains, locus YNL271C, strain bni1, stronger effect = lower value 0.983 | S. cerevisiae deletion strains, locus YNL298W, strain CLA4, stronger effect = lower value 0.971 | S. cerevisiae deletion strains, locus YNL307C, strain MCK1, stronger effect = lower value 0.972 | S. cerevisiae deletion strains, locus YNL322C, strain KRE1 (second series), stronger effect = lower value 0.935 | S. cerevisiae deletion strains, locus YNL322C, strain KRE1, stronger effect = lower value 0.989 | S. cerevisiae deletion strains, locus YNR049C, strain mso1, stronger effect = lower value 0.957 | S. cerevisiae deletion strains, locus YNR052C, strain pop2, stronger effect = lower value 0.992 | S. cerevisiae deletion strains, locus YOL006C, strain TOP1, stronger effect = lower value 0.969 | S. cerevisiae deletion strains, locus YOL012C, strain htz1 0.749 | S. cerevisiae deletion strains, locus YOL147C, strain pex11, stronger effect = lower value 0.974 | S. cerevisiae deletion strains, locus YOR001W, strain rrp6, stronger effect = lower value 0.99 | S. cerevisiae deletion strains, locus YOR061W, strain CKA2, stronger effect = lower value 0.987 | S. cerevisiae deletion strains, locus YOR069W, strain VPS5, stronger effect = lower value 0.983 | S. cerevisiae deletion strains, locus YOR070C, strain gyp1, stronger effect = lower value 0.977 | S. cerevisiae deletion strains, locus YOR080W, strain dia2, stronger effect = lower value 0.96 | S. cerevisiae deletion strains, locus YOR083W, strain WHI5, stronger effect = lower value 0.917 | S. cerevisiae deletion strains, locus YOR106W, strain vam3, stronger effect = lower value 0.95 | S. cerevisiae deletion strains, locus YOR136W, strain idh2, stronger effect = lower value 0.978 | S. cerevisiae deletion strains, locus YOR144C, strain elg1, stronger effect = lower value 0.97 | S. cerevisiae deletion strains, locus YOR184W, strain ser1, stronger effect = lower value 0.983 | S. cerevisiae deletion strains, locus YOR231W, strain MKK1, stronger effect = lower value 0.992 | S. cerevisiae deletion strains, locus YOR265W, strain rbl2, stronger effect = lower value 0.971 | S. cerevisiae deletion strains, locus YOR270C, strain vph1, stronger effect = lower value 0.948 | S. cerevisiae deletion strains, locus YOR290C, strain snf2, stronger effect = lower value 0.949 | S. cerevisiae deletion strains, locus YOR316C, strain cot1, stronger effect = lower value 0.983 | S. cerevisiae deletion strains, locus YPL051W, strain arl3, stronger effect = lower value 0.981 | S. cerevisiae deletion strains, locus YPL055C, strain LGE1, stronger effect = lower value 0.985 | S. cerevisiae deletion strains, locus YPL078C, strain atp4, stronger effect = lower value 0.988 | S. cerevisiae deletion strains, locus YPL106C, strain sse1, stronger effect = lower value 0.944 | S. cerevisiae deletion strains, locus YPL240C, strain hsp82, stronger effect = lower value 0.969 | S. cerevisiae deletion strains, locus YPL241C, strain CIN2, stronger effect = lower value 0.983 | S. cerevisiae deletion strains, locus YPL256C, strain CLN2, stronger effect = lower value 1.04 | S. cerevisiae deletion strains, locus YPR119W, strain clb2, stronger effect = lower value 0.987 | S. cerevisiae deletion strains, locus YPR141C, strain kar3, stronger effect = lower value 0.959 | S. cerevisiae deletion strains, locus YPR163C, strain tif3, stronger effect = lower value 0.972 | S. cerevisiae deletion strains, locus YPR167C, strain met16, stronger effect = lower value 0.971 | S. cerevisiae deletion strains, strain wtn01, stronger effect = lower value 0.985 | S. cerevisiae strains, strain wild type, stronger effect = lower value 0.985
